Measurements reported in PubChem BioAssay (NCI).
The panel holds about 83,000 compounds, 20% with a hit somewhere; the sample as a whole holds those more often.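 Activity criterion: percent growth below 10, measured after cells in 96-well plates were exposed to a single compound concentration for 48 hours.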 Active and inactive are the calls of the source.

Key:
Assay in all cases: NCI-60 one-dose screen, 48 h (100 = growth as untreated, 0 = no growth, -100 = all killed)
NCI-H23 lung = test system: NCI-H23 lung
NCI-H226 lung = test system: NCI-H226 lung
NCI-H322M lung = test system: NCI-H322M lung
HOP-62 NSCLC = test system: HOP-62 NSCLC
NCI-H460 lung = test system: NCI-H460 lung
HOP-92 NSCLC = test system: HOP-92 NSCLC
NCI-H522 lung = test system: NCI-H522 lung
A549/ATCC NSCLC = test system: A549/ATCC NSCLC
786-0 renal = test system: 786-0 renal
COLO 205 colon = test system: COLO 205 colon
DU-145 prostate = test system: DU-145 prostate
K-562 leukemia = settings: 10 µM unless noted
MALME-3M melanoma = test system: MALME-3M melanoma
MDA-MB-231 breast = test system: MDA-MB-231 breast
RXF 393 renal = test system: RXF 393 renal
SF-268 CNS = test system: SF-268 CNS
SF-295 CNS = test system: SF-295 CNS
SF-539 CNS = test system: SF-539 CNS
UACC-257 melanoma = test system: UACC-257 melanoma
M14 melanoma = test system: M14 melanoma

Measured: growth

C=CC[n+]1cccc2c3ccccc3ccc21
inactive: NCI-H23 lung; 10 µM unless noted 27.4% | NCI-H226 lung; 10 µM unless noted 58% | NCI-H322M lung; 10 µM unless noted 76.7% | HOP-62 NSCLC; 10 µM unless noted 44.9% | NCI-H460 lung; 10 µM unless noted 23.2% | HOP-92 NSCLC; 10 µM unless noted 52.3% | NCI-H522 lung; 10 µM unless noted 27.1% | A549/ATCC NSCLC; 10 µM unless noted 28.1% | 786-0 renal; 10 µM unless noted 66.2% | COLO 205 colon; 10 µM unless noted 28.4% | DU-145 prostate; 10 µM unless noted 58.4% | K-562 leukemia 27.8% | MDA-MB-231 breast; 10 µM unless noted 77.6% | RXF 393 renal; 10 µM unless noted 69.7% | SF-268 CNS; 10 µM unless noted 22.7% | SF-295 CNS; 10 µM unless noted 21.4% | SF-539 CNS; 10 µM unless noted 66.6% | UACC-257 melanoma; 10 µM unless noted 20.9% | M14 melanoma; 10 µM unless noted 65.9%
active: MALME-3M melanoma; 10 µM unless noted 2.38%

COC(=O)c1cccc(Oc2ccc(NC(=O)Nc3cc(C(F)(F)F)ccc3F)cc2)c1
inactive: NCI-H23 lung; 10 µM unless noted 69.3% | NCI-H226 lung; 10 µM unless noted 57.5% | NCI-H322M lung; 10 µM unless noted 91.1% | NCI-H460 lung; 10 µM unless noted 30.6% | HOP-92 NSCLC; 10 µM unless noted 40.7% | NCI-H522 lung; 10 µM unless noted 49.8% | A549/ATCC NSCLC; 10 µM unless noted 47% | 786-0 renal; 10 µM unless noted 47.3% | COLO 205 colon; 10 µM unless noted 88.2% | DU-145 prostate; 10 µM unless noted 78.8% | K-562 leukemia 59.5% | MALME-3M melanoma; 10 µM unless noted 77.7% | MDA-MB-231 breast; 10 µM unless noted 40% | RXF 393 renal; 10 µM unless noted 41.4% | SF-268 CNS; 10 µM unless noted 50.2% | SF-295 CNS; 10 µM unless noted 58.8% | SF-539 CNS; 10 µM unless noted 34.1% | UACC-257 melanoma; 10 µM unless noted 90.8% | M14 melanoma; 10 µM unless noted 84.9%
active: HOP-62 NSCLC; 10 µM unless noted -8.81%

Cc1ccc2nc(NC(=O)Nc3cccc(Cl)c3)sc2c1
inactive: NCI-H23 lung; 10 µM unless noted 93.8% | NCI-H226 lung; 10 µM unless noted 96.4% | NCI-H322M lung; 10 µM unless noted 93.7% | HOP-62 NSCLC; 10 µM unless noted 111% | NCI-H460 lung; 10 µM unless noted 99.1% | HOP-92 NSCLC; 10 µM unless noted 119% | NCI-H522 lung; 10 µM unless noted 94% | A549/ATCC NSCLC; 10 µM unless noted 106% | 786-0 renal; 10 µM unless noted 107% | COLO 205 colon; 10 µM unless noted 117% | DU-145 prostate; 10 µM unless noted 118% | K-562 leukemia 90.3% | MALME-3M melanoma; 10 µM unless noted 93.5% | MDA-MB-231 breast; 10 µM unless noted 92% | RXF 393 renal; 10 µM unless noted 121% | SF-268 CNS; 10 µM unless noted 118% | SF-295 CNS; 10 µM unless noted 98.8% | SF-539 CNS; 10 µM unless noted 102% | UACC-257 melanoma; 10 µM unless noted 111% | M14 melanoma; 10 µM unless noted 97.6%

CN(C)c1nc(NCCNS(=O)(=O)c2ccc(C(=O)/C=C/c3ccc(Cl)cc3)cc2)nc(N2CCOCC2)n1
inactive: NCI-H226 lung; 10 µM unless noted 74.9% | NCI-H322M lung; 10 µM unless noted 81.2% | HOP-62 NSCLC; 10 µM unless noted 74.8% | NCI-H460 lung; 10 µM unless noted 50.7% | HOP-92 NSCLC; 10 µM unless noted 67.9% | NCI-H522 lung; 10 µM unless noted 25% | A549/ATCC NSCLC; 10 µM unless noted 12% | COLO 205 colon; 10 µM unless noted 21.1% | MALME-3M melanoma; 10 µM unless noted 89.2% | MDA-MB-231 breast; 10 µM unless noted 15.7% | SF-268 CNS; 10 µM unless noted 57.8% | SF-295 CNS; 10 µM unless noted 55.5% | UACC-257 melanoma; 10 µM unless noted 71.5%
active: NCI-H23 lung; 10 µM unless noted 9.4% | 786-0 renal; 10 µM unless noted -41.6% | DU-145 prostate; 10 µM unless noted 6.95% | K-562 leukemia -6.36% | RXF 393 renal; 10 µM unless noted -59.3% | SF-539 CNS; 10 µM unless noted -67.5% | M14 melanoma; 10 µM unless noted -20.2%

CC/C(=C(/c1ccc(O)cc1)c1ccc(OCCN(C)C(=O)COCCOCCNC(=O)Cc2ccc3c(c2)CN([C@@H]2CCC(=O)NC2=O)C3=O)cc1)c1ccccc1
active: MALME-3M melanoma; 10 µM 1.5% | MDA-MB-231 breast; 1 µM 9.31% | MDA-MB-231 breast; 10 µM -22.2%
inactive: NCI-H23 lung; 1 µM 101% | NCI-H23 lung; 10 µM 97.4% | NCI-H226 lung; 1 µM 93.8% | NCI-H226 lung; 10 µM 39.9% | NCI-H322M lung; 1 µM 93.9% | NCI-H322M lung; 10 µM 64.1% | HOP-62 NSCLC; 1 µM 91.6% | HOP-62 NSCLC; 10 µM 38.8% | NCI-H460 lung; 1 µM 125% | NCI-H460 lung; 10 µM 110% | HOP-92 NSCLC; 1 µM 15.5% | HOP-92 NSCLC; 10 µM 12.7% | NCI-H522 lung; 1 µM 93.6% | NCI-H522 lung; 10 µM 88.1% | A549/ATCC NSCLC; 1 µM 102% | A549/ATCC NSCLC; 10 µM 88.1% | 786-0 renal; 1 µM 96% | 786-0 renal; 10 µM 80.7% | COLO 205 colon; 1 µM 96.4% | COLO 205 colon; 10 µM 31.2% | DU-145 prostate; 1 µM 104% | DU-145 prostate; 10 µM 105% | MALME-3M melanoma; 1 µM 51.4% | RXF 393 renal; 1 µM 97.4% | RXF 393 renal; 10 µM 99.2% | SF-268 CNS; 1 µM 96.2% | SF-268 CNS; 10 µM 61.3% | SF-295 CNS; 1 µM 101% | SF-295 CNS; 10 µM 94.7% | SF-539 CNS; 1 µM 80.7% | SF-539 CNS; 10 µM 65.3% | UACC-257 melanoma; 1 µM 101% | UACC-257 melanoma; 10 µM 99.8% | M14 melanoma; 1 µM 92.8% | M14 melanoma; 10 µM 65.4%

N#Cc1ccc(C(=O)CSc2nc3c(c(Nc4ccc(S(N)(=O)=O)cc4)n2)CCC3)cc1
inactive: NCI-H226 lung; 10 µM unless noted 54.1% | NCI-H322M lung; 10 µM unless noted 75.3% | NCI-H460 lung; 10 µM unless noted 39.6% | HOP-92 NSCLC; 10 µM unless noted 14.1% | NCI-H522 lung; 10 µM unless noted 44.6% | A549/ATCC NSCLC; 10 µM unless noted 50% | COLO 205 colon; 10 µM unless noted 87.2% | DU-145 prostate; 10 µM unless noted 51.1% | K-562 leukemia 55.2% | MALME-3M melanoma; 10 µM unless noted 48.8% | SF-268 CNS; 10 µM unless noted 38.3% | SF-295 CNS; 10 µM unless noted 80.4% | SF-539 CNS; 10 µM unless noted 16.2% | UACC-257 melanoma; 10 µM unless noted 102% | M14 melanoma; 10 µM unless noted 78.1%
active: NCI-H23 lung; 10 µM unless noted -0.896% | HOP-62 NSCLC; 10 µM unless noted 1.39% | 786-0 renal; 10 µM unless noted -22.3% | MDA-MB-231 breast; 10 µM unless noted -14.3% | RXF 393 renal; 10 µM unless noted -18.1%
